Experimental data reported in paper PMC7862700, “An all-to-all approach to the identification of sequence-specific readers for epigenetic DNA modifications on cytosine”.

How the values were obtained:
Assay in all cases: DAPPL (digital affinity profiling via proximity ligation, sequencing); 10 mM Tris-HCl pH 7.5, 50 mM NaCl, 1 mM DTT, 4% glycerol, room temperature, 30 min; GST-TFs on glutathione beads, 16-mer random dsDNA library, 0.1% formaldehyde crosslink after washing; high values mean tight binding
Settings in all cases: protein: recombinant; tags: N-terminal GST; dsDNA, one strand shown
FLI1 = biological target: T1, FLI1 (Homo sapiens, UniProt Q01543 1-452)
T1 sequence: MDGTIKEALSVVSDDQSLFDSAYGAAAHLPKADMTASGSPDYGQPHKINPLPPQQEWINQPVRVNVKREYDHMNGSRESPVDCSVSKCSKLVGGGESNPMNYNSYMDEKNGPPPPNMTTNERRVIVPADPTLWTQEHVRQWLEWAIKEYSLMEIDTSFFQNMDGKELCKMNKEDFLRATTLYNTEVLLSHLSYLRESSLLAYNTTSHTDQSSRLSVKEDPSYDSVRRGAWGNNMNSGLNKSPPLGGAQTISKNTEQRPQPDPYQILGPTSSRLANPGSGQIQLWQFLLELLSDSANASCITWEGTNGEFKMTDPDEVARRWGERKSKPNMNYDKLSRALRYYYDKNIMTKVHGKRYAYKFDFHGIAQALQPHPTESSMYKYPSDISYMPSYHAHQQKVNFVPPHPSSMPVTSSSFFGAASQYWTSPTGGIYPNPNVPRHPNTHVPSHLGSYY
Outline: (§1)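 Human transcription factors were made in yeast as GST fusions, captured on glutathione beads and barcoded with DNA. With a tag-only sample included, the pool was incubated with 200 nmole of a random double-stranded 16-mer DNA library in Tris/NaCl/DTT/glycerol buffer at room temperature for 30 min, then crosslinked with 0.1% formaldehyde after washing, ligated by proximity, amplified and sequenced. For binding signal, each hexamer's read frequency for a factor is divided by its frequency for the tag-only sample.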

ELK1 = biological target: T2, ELK1 (Homo sapiens, UniProt P19419 1-428)
T2 sequence: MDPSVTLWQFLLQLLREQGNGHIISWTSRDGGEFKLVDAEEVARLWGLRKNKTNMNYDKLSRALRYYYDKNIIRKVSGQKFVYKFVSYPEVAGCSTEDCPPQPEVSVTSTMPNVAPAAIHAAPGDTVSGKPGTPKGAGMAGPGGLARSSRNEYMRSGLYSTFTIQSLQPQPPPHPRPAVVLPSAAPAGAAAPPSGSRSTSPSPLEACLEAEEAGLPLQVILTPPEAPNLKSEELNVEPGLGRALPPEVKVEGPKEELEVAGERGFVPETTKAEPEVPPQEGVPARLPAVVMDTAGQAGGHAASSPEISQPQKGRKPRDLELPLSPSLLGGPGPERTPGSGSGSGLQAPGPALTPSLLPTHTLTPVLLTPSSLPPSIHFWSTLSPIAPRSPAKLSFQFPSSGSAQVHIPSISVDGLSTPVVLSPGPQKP
Outline: as §1

GABPA = biological target: T3, GABPA (Homo sapiens, UniProt Q06546 1-454)
T3 sequence: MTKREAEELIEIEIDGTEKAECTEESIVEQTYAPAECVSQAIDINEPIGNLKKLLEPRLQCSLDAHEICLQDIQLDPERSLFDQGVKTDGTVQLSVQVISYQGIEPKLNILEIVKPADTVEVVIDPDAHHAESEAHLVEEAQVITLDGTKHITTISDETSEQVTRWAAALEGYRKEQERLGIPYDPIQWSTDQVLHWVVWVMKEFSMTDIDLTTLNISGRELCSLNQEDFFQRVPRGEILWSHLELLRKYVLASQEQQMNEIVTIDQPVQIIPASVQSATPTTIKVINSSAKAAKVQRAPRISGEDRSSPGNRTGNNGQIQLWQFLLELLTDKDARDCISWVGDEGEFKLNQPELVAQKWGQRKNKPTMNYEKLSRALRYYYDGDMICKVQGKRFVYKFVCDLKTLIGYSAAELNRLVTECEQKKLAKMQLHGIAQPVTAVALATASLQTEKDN
Outline: as §1

ERG = biological target: T4, ERG (Homo sapiens, UniProt P11308 1-479)
T4 sequence: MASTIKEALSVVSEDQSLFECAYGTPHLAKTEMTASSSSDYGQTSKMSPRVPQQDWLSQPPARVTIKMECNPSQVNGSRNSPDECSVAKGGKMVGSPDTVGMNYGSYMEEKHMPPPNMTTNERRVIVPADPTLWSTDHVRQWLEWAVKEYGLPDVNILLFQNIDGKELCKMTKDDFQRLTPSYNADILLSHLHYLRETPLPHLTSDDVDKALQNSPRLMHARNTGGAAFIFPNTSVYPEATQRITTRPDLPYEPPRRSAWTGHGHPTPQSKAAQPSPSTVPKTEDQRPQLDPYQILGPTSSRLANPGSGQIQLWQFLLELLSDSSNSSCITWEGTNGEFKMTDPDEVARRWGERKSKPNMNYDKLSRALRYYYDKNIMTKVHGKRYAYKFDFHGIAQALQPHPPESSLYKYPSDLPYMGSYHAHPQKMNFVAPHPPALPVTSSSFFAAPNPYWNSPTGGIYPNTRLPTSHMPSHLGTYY
Outline: as §1

ELF1 = ELF1 (Homo sapiens, UniProt P32519 1-619)
Outline: as §1

EHF = biological target: T5, EHF (Homo sapiens, UniProt Q9NZC4 1-300)
T5 sequence: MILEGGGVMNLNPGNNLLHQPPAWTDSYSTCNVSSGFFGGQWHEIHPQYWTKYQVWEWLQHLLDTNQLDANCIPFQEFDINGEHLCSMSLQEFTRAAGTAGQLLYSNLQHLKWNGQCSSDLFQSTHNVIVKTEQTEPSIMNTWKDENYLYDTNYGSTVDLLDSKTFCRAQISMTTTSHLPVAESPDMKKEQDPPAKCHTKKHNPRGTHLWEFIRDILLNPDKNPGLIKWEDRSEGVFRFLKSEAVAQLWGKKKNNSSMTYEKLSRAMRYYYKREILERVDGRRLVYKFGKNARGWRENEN
Outline: as §1

SPI1 = SPI1 (Homo sapiens, UniProt P17947 1-270)
Outline: as §1

SPIB = SPIB (Homo sapiens, UniProt Q01892 1-262)
Outline: as §1

ELK3 = biological target: T6, ELK3 (Homo sapiens, UniProt P41970 1-407)
T6 sequence: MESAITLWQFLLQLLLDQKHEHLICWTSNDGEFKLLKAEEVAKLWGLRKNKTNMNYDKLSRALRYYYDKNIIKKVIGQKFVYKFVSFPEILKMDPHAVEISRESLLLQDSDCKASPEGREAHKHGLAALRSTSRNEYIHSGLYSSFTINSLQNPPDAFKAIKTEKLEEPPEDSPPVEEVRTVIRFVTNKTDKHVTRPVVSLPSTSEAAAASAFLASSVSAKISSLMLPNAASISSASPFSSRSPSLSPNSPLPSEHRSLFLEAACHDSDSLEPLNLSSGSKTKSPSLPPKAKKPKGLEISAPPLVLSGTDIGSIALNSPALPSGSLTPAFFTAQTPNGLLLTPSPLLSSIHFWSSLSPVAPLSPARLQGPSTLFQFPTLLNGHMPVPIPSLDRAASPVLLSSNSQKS
Outline: as §1

FEV = biological target: T7, FEV (Homo sapiens, UniProt Q99581 1-238)
T7 sequence: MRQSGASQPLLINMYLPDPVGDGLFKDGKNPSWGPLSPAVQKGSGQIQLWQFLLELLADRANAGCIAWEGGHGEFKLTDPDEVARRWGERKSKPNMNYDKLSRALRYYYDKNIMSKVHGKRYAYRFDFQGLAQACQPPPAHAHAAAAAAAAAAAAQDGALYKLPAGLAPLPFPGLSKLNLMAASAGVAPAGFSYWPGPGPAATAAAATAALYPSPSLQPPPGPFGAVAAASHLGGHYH
Outline: as §1

ETV5 = ETV5 (Homo sapiens, UniProt P41161 1-510)
Outline: as §1

SPIC = biological target: T8, SPIC (Homo sapiens, UniProt Q8N5J4 1-248)
T8 sequence: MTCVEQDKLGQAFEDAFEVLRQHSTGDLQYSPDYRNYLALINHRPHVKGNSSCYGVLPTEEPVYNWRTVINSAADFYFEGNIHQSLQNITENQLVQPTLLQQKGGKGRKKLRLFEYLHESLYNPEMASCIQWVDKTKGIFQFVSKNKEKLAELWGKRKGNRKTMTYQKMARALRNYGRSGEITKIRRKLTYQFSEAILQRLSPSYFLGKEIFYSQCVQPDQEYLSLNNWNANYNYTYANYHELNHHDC
Outline: as §1

ELF4 = ELF4 (Homo sapiens, UniProt Q99607 1-663)
Outline: as §1

ELK4 = biological target: T9, ELK4 (Homo sapiens, UniProt P28324-2 1-405)
T9 sequence: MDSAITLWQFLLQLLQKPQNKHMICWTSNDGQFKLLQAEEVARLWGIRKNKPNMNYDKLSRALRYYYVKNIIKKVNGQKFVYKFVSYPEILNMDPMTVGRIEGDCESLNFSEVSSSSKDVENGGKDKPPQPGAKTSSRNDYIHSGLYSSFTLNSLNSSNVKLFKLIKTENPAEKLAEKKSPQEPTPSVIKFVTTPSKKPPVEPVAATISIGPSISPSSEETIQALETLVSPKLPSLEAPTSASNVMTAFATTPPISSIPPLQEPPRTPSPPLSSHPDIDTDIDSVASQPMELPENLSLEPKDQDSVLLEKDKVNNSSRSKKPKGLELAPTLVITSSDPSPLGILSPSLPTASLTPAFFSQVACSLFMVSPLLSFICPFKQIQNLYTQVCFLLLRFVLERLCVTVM
Outline: as §1

ETV2 = biological target: T10, ETV2 (Homo sapiens, UniProt O00321 1-342)
T10 sequence: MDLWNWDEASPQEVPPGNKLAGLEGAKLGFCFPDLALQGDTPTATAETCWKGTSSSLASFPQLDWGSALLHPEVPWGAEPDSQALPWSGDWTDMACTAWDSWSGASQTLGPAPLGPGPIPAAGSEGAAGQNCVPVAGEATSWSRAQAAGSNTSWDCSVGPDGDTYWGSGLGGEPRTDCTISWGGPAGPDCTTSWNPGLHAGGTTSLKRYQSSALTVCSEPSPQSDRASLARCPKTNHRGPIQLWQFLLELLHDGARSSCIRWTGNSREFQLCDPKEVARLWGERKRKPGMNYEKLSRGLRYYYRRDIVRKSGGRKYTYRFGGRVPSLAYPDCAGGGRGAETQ
Outline: as §1

ELF3 = biological target: T11, ELF3 (Homo sapiens, UniProt P78545 1-371)
T11 sequence: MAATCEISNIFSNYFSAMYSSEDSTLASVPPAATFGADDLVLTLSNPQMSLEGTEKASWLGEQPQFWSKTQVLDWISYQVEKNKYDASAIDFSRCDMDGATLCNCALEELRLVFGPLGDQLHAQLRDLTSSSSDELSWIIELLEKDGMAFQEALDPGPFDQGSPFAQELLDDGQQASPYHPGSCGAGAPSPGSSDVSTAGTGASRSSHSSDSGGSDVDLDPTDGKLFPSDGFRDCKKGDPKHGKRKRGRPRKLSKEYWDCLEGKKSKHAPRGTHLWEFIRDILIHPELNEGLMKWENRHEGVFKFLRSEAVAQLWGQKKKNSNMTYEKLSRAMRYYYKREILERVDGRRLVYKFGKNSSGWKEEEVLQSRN
Outline: as §1

ETV1 = ETV1 (Homo sapiens, UniProt P50549 1-477)
Outline: as §1

Sequence of SPIB (Q01892 whole entry): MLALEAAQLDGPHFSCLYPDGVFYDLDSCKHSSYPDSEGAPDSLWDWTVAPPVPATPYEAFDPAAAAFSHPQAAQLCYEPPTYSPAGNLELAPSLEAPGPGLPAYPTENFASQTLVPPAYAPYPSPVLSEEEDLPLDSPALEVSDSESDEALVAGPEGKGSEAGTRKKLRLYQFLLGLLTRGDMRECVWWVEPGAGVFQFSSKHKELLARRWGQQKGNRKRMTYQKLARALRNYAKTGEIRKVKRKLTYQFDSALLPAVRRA
Sequence of ETV5 (P41161 whole entry): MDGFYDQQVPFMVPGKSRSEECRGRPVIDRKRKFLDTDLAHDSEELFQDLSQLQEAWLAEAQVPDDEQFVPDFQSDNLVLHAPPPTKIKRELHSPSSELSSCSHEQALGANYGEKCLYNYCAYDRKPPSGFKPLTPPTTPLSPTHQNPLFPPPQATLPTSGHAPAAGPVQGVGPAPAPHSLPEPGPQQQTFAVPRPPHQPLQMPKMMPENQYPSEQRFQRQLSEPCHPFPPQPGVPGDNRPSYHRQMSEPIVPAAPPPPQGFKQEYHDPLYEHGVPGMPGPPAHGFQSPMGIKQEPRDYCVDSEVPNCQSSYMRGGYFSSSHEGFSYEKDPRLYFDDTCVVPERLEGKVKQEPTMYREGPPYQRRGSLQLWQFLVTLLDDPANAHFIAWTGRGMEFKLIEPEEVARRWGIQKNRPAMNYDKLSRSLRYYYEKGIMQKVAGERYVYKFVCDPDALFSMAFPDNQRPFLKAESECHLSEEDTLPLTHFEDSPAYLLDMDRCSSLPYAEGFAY
Sequence of ELF4 (Q99607 whole entry): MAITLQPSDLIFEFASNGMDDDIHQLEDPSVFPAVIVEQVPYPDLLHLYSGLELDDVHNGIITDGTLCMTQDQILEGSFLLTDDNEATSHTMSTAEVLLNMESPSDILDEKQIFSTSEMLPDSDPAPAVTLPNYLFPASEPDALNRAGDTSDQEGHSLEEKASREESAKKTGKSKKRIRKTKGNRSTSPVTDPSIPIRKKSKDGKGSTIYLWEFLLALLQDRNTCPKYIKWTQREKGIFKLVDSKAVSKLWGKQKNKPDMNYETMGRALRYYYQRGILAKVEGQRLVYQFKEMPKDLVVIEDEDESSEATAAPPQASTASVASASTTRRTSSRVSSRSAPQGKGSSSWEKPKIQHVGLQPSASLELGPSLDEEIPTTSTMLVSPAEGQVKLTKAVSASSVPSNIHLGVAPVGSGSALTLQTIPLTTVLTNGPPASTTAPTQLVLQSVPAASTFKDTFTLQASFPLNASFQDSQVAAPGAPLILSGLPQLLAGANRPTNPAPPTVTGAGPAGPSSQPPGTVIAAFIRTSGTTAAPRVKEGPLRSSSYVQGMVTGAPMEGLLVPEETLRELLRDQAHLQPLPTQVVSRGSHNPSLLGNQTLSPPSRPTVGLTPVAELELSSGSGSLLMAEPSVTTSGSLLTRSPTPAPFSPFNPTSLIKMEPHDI
Sequence of ETV1 (P50549 whole entry): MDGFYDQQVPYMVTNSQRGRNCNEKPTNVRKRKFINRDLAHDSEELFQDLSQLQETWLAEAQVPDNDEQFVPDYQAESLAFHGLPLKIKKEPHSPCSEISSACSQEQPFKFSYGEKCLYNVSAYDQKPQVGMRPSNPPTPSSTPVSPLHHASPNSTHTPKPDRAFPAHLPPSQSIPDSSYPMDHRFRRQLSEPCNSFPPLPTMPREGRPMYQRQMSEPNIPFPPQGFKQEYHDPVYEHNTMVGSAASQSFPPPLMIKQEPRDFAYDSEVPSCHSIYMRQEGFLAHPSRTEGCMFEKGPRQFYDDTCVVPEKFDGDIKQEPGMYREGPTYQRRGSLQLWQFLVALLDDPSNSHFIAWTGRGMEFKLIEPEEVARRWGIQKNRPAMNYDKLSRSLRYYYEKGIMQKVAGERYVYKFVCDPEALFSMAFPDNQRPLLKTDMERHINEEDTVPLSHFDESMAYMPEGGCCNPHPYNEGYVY
Sequence of ELF1 (P32519 whole entry): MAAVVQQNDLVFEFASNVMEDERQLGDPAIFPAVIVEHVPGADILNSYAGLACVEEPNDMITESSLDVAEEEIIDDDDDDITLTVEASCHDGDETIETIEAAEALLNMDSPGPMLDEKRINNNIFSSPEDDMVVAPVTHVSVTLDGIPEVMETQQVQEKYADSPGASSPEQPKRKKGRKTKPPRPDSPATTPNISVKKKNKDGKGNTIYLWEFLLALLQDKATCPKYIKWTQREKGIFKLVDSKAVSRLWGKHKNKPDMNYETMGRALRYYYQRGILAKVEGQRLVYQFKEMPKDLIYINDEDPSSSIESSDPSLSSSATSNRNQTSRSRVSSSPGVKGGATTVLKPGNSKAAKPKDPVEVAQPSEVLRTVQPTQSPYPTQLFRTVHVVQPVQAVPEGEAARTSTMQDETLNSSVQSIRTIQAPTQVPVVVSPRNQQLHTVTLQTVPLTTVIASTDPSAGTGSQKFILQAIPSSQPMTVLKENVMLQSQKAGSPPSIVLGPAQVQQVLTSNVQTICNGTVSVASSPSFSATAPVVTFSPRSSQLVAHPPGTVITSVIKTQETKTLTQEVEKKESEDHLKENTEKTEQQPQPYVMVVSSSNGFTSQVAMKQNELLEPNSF

Sequence | binding signal (FLI1) | binding signal (ELK1) | binding signal (GABPA) | binding signal (ERG) | binding signal (ELF1) | binding signal (EHF) | binding signal (SPI1) | binding signal (SPIB) | binding signal (ELK3) | binding signal (FEV) | binding signal (ETV5) | binding signal (SPIC) | binding signal (ELF4) | binding signal (ELK4) | binding signal (ETV2) | binding signal (ELF3) | binding signal (ETV1)
CGTTAC | 1.17 fold enrichment (6-mer frequency, TF over GST control) | 1.09 fold enrichment (6-mer frequency, TF over GST control) | 1.08 fold enrichment (6-mer frequency, TF over GST control) | 1.11 fold enrichment (6-mer frequency, TF over GST control) | 1.12 fold enrichment (6-mer frequency, TF over GST control) | 1.14 fold enrichment (6-mer frequency, TF over GST control) | 1.27 fold enrichment (6-mer frequency, TF over GST control) | 1.11 fold enrichment (6-mer frequency, TF over GST control) | 1.21 fold enrichment (6-mer frequency, TF over GST control) | 1.13 fold enrichment (6-mer frequency, TF over GST control) | 1.08 fold enrichment (6-mer frequency, TF over GST control) | 1.05 fold enrichment (6-mer frequency, TF over GST control) | 1.07 fold enrichment (6-mer frequency, TF over GST control) | 1.02 fold enrichment (6-mer frequency, TF over GST control) | 1.02 fold enrichment (6-mer frequency, TF over GST control) | 1.04 fold enrichment (6-mer frequency, TF over GST control) | 1.17 fold enrichment (6-mer frequency, TF over GST control)
TTGCGT | 1.05 fold enrichment (6-mer frequency, TF over GST control) | 1.14 fold enrichment (6-mer frequency, TF over GST control) | 1.12 fold enrichment (6-mer frequency, TF over GST control) | 1.03 fold enrichment (6-mer frequency, TF over GST control) | 1.11 fold enrichment (6-mer frequency, TF over GST control) | 1.01 fold enrichment (6-mer frequency, TF over GST control) | 1.11 fold enrichment (6-mer frequency, TF over GST control) | 1.11 fold enrichment (6-mer frequency, TF over GST control) | 1.13 fold enrichment (6-mer frequency, TF over GST control) |  | 1.1 fold enrichment (6-mer frequency, TF over GST control) | 1.1 fold enrichment (6-mer frequency, TF over GST control) | 1.08 fold enrichment (6-mer frequency, TF over GST control) | 1.12 fold enrichment (6-mer frequency, TF over GST control) | 1.33 fold enrichment (6-mer frequency, TF over GST control) | 1.16 fold enrichment (6-mer frequency, TF over GST control) | 1.12 fold enrichment (6-mer frequency, TF over GST control)
